A selection: hits, their analogues and other compounds. The true share with any hit is near 4.1%.
rCAG RNA binder: binds r(CAG) RNA repeats; r(CAG) RNA repeat, TO-PRO-1 dye displacement fluorescence; inhibition, % at 3 µM; actives 1.3% (n = 370,000);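 active = inhibition above the plate cutoff, the mean of all test compounds on that plate plus 3 SD, cut at about 35% in these data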;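 note: 0% = DMSO alone and 100% = 100 µM mitoxantrone as full dye displacement; higher means more dye released from RNA so lower well fluorescence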
PRMT1 inh: PRMT1 (human) inhibition, primary screen; actives 1.3% (n = 370,000); recombinant PRMT1, activity-based probe fluorescence polarization; Q99873; inhibition, % at 2.79 µM; AID 652257;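 active = inhibition above about 21% made by adding two undisclosed values, limit read from the data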
LEDGF integ inh: blocks HIV-1 LEDGF/p75-dependent DNA integration; inhibition, % at 3.7 µM; actives 0.64% (n = 370,000); TR-FRET IN-LEDGF/p75 DNA integration, Eu/Cy5;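 active = inhibition above the screen-wide mean plus 3 SD, cut at about 13% in these data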;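 note: signal is the Cy5 over europium emission ratio at 671 and 618 nm; 0% = plate median of compound wells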
ABHD5-PLIN5 inh: blocks binding of human ABHD5 to perilipin-5. AID 602281. inhibition, % at 4 µM. Q00G26+Q8WTS1. actives 0.78% (n = 360,000). Split G. princeps luciferase complementation, luminescence, 4 h;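 active = inhibition above the mean inhibition across every tested compound plus 3 SD, cut at about 22% in these data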;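 note: 0% = DMSO only wells and the 100% control is not disclosed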
MBD2 inh: blocks human MBD2 binding to methylated DNA; actives 0.31% (n = 370,000); AID 686964; inhibition, % at 4.4 µM; TR-FRET, MBD2 binding to methylated oligonucleotide; in the data active = inhibition above about 13%
UHRF1 binding: human UHRF1 methylated DNA binding inhibitors. UHRF1 binding to methylated oligo, TR-FRET. Q96T88. actives 0.75% (n = 370,000). inhibition, % at 4.4 µM; in the data active = inhibition above about 21%;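 note: UHRF1 SRA domain binding a hemimethylated CpG hairpin DNA probe; 0% = median of test compound wells and 100% = reference inhibitor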
ABHD5-PLIN5 conf: ABHD5-PLIN5 interaction inhibition, confirmed; shares compounds with ABHD5-PLIN5 inh; actives 67% (n = 2,200); AID 651612; inhibition, % at 4 µM; biochemical ABHD5-PLIN5 interaction, luminescence; in the data active = inhibition above about 23%;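 note: 0% = DMSO vehicle wells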
HNF4 split-luc: counter-screen for ABHD5-PLIN5 inhibitors: HNF4 split-luciferase; shares compounds with ABHD5-PLIN5 inh; inhibition, % at 4 µM; HNF4 dimerization, luminescence, biochemical; actives 77% (n = 2,200);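 active = mean inhibition across replicate wells exceeding the computed hit threshold, cut at about 13% in these data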;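 note: light from luciferase halves that rejoin when HNF4 fusion proteins dimerize; 0% = DMSO only wells and the 100% control is not given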
Target sequence (P41235 whole entry, looked up, the tested form may be a part): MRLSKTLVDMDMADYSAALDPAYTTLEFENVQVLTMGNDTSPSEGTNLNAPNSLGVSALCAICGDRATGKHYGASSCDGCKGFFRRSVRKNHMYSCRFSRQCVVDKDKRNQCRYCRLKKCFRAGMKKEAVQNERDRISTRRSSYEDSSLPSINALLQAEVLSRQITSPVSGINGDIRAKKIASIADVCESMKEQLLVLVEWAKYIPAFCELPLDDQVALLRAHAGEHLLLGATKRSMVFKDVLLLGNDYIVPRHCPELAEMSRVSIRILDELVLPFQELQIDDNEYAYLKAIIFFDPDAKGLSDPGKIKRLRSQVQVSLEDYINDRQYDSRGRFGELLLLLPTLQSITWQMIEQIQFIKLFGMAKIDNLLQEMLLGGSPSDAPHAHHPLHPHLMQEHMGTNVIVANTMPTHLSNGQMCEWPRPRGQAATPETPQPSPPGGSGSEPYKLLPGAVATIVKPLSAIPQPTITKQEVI
An asterisk follows results filed as active; nt = no result shown.

SMILES | rCAG RNA binder | PRMT1 inh | LEDGF integ inh | ABHD5-PLIN5 inh | MBD2 inh | UHRF1 binding | ABHD5-PLIN5 conf | HNF4 split-luc
Cc1nc(C)c(-c2csc(Nc3ccc(N)cc3)n2)s1 | 15.3 | 2.7 | -1.2 | -16.3 | -0.5 | -5.4 | nt | nt
CC1CN(C2=CC(=O)CCC2)CC(C)O1 (configuration not stated) | 0.5 | 5.3 | -3.5 | 30.9* | -1.6 | -1.8 | -4.2 | 13.0*
CCCSc1cc(NCCOC(=O)CCC)c([N+](=O)[O-])c2nonc12 | 2.6 | 20.9 | 1.3 | -21.7 | -8.3 | -8.1 | nt | nt
Cc1cc(N2CCN(CC(C)(C)O)C[C@H]2C)ccc1N1CCN(CC(C)(C)O)[C@H](C)C1 | -1.3 | -5.7 | -2.8 | nt | -0.3 | 0.7 | nt | nt
COc1ccc(-n2nnnc2S(=O)(=O)CC(=O)N2CCCCC2)cc1 | 2.8 | 3.1 | -1.6 | 53.6* | 3.0 | -1.9 | 75.4* | 83.1*
N#Cc1ccc(C(C(=O)Nc2ccc3c(c2)OCCO3)n2c(=O)c(-c3ccco3)nc3ccccc32)cc1 (configuration not stated) | 24.6 | 3.5 | 5.5 | 31.1* | -3.9 | -4.3 | 32.2* | 7.7
CC(C)c1[nH]nc2c1C(c1cccc(C(F)(F)F)c1)N(c1ccccc1)C2=O (configuration not stated) | 0.1 | 3.7 | 3.6 | nt | 6.4 | 1.9 | nt | nt
O=C(CC(=O)c1ccccc1)Nc1cccnc1Cl | 3.8 | 6.9 | 0.0 | 27.0* | 3.6 | -3.5 | 13.2 | 17.9*
CN(C)Cc1c(O)ccc2c1O/C(=C\C=C\c1ccccc1)C2=O | -49.8 | 14.2 | 4.4 | 29.1* | -8.2 | -10.1 | 19.6 | 24.2*
C=CC(=O)NC1CCCCN(C)C1=O (configuration not stated) | 21.4 | 0.8 | -4.5 | nt | 4.1 | 4.0 | nt | nt
CCS(=O)(=O)c1ncc(Cl)c(C(=O)Nc2ccc(S(=O)(=O)N(C)c3ccccc3)cc2)n1 | 11.0 | 18.2 | -0.7 | 77.7* | 0.6 | -3.0 | 92.0* | 98.7*
CC1=NOC(=O)/C1=C\c1ccc(-c2ccccc2Br)o1 | 23.5 | 6.2 | 6.9 | 42.8* | -1.4 | 0.2 | 93.3* | 95.3*
COc1cc(/C=C/C(=O)c2c(O)ccc3c(C)cc(=O)oc23)ccc1O | 25.0 | 10.0 | -5.8 | 50.9* | 0.5 | -0.1 | 61.3* | 63.5*
CN(C)c1ccc(CNc2nc(-c3ccccc3)nn2S(C)(=O)=O)cc1 | -2.3 | -4.5 | 0.8 | -2.5 | -4.1 | -1.2 | nt | nt
O=c1c(-c2cccs2)nc2ccccc2n1C(CCc1ccccc1)c1nc2ccccc2[nH]1 (configuration not stated) | 11.2 | 0.0 | 0.7 | 4.2 | -6.5 | -3.4 | nt | nt
CCNC(=S)NNC(=O)c1cc(-c2ccccc2C)nc2ccccc12 | nt | nt | nt | -7.2 | nt | nt | nt | nt
CC1CCCN(S(=O)(=O)c2ccc(NC(=O)C3CCN(C(=O)c4ccco4)CC3)cc2)C1 (configuration not stated) | 4.8 | -2.7 | 0.3 | 24.1* | 6.9 | -0.6 | 4.3 | 0.4
Oc1ccccc1C1CC(c2cccs2)=NC(c2cccc(Br)c2)N1 (configuration not stated) | 9.1 | 10.2 | -4.0 | 45.2* | 0.3 | 10.0 | 23.1* | 49.2*
COC(=O)CN1C(=O)N/C(=C/c2ccc(C)o2)C1=O | 0.6 | 55.8* | -0.9 | 25.2* | -2.3 | -1.6 | 13.6 | 49.3*
O=C(COC(=O)C1CC1)NCCNC(=O)COC(=O)C1CC1 | -0.6 | 1.4 | -2.7 | 85.9* | -6.2 | -0.2 | 5.4 | 1.4
C=CCOc1cccc(C(=O)/C=C2/C(=O)Nc3ccccc32)c1 | 10.4 | 4.2 | -0.5 | 65.1* | -6.7 | -3.5 | 80.1* | 90.0*
CC1=C(C(=O)O)N2C(=O)C(NC(=O)c3ccc(F)cc3)C2SC1 (configuration not stated) | -0.1 | 4.6 | -1.6 | -3.2 | -3.4 | -1.1 | nt | nt
Cc1cc(C)c2c3c(sc2n1)C(=O)N(c1ccccc1C)CC(=O)N3 | -4.0 | 4.5 | -1.9 | -3.7 | 9.3 | 3.1 | nt | nt
COC(=O)c1cc(S(=O)(=O)N2CCN(c3cccc(C(F)(F)F)c3)CC2)cn1C | 2.5 | -3.5 | -1.3 | nt | -5.3 | -1.6 | nt | nt
CCOC(=O)CCCCC(=O)c1[nH]c(=O)[nH]c1CSCCO | -2.3 | 1.8 | 8.4 | 0.1 | -3.4 | -1.2 | nt | nt
